This is an account of results in paper PMC7862700, “An all-to-all approach to the identification of sequence-specific readers for epigenetic DNA modifications on cytosine”.

Common to all, as to test: DAPPL (digital affinity profiling via proximity ligation, sequencing); 10 mM Tris-HCl pH 7.5, 50 mM NaCl, 1 mM DTT, 4% glycerol, room temperature, 30 min; GST-TFs on glutathione beads, 16-mer random dsDNA library, 0.1% formaldehyde crosslink after washing; high values mean tight binding
Holding throughout (conditions): protein: recombinant; tags: N-terminal GST; dsDNA, one strand shown

In test [1] the target is T1, FLI1 (Homo sapiens, UniProt Q01543 1-452).
T1 sequence: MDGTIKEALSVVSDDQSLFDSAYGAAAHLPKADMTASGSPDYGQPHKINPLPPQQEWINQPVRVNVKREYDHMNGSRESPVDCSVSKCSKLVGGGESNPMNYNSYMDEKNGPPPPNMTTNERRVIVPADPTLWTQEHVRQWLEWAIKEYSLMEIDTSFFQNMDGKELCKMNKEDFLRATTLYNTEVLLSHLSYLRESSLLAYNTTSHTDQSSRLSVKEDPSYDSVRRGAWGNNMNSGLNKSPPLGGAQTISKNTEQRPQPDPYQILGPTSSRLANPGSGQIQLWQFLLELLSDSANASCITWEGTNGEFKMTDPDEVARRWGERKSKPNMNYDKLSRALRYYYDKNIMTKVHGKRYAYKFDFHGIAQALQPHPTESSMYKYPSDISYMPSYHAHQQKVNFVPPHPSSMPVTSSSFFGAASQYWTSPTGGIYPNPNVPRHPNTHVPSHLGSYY
Put shortly:
(§1)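 Each value of binding signal is a hexamer's read frequency for a factor divided by the same hexamer's frequency in the tag-only sample. Barcoded, bead-captured GST fusions of human transcription factors made in yeast were pooled with that sample and incubated with 200 nmole of a random double-stranded 16-mer DNA library in Tris/NaCl/DTT/glycerol buffer at room temperature for 30 min. Washing, 0.1% formaldehyde crosslinking, proximity ligation, PCR and Illumina NextSeq500 sequencing followed.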

In test [2] the target is T2, ELK1 (Homo sapiens, UniProt P19419 1-428).
T2 sequence: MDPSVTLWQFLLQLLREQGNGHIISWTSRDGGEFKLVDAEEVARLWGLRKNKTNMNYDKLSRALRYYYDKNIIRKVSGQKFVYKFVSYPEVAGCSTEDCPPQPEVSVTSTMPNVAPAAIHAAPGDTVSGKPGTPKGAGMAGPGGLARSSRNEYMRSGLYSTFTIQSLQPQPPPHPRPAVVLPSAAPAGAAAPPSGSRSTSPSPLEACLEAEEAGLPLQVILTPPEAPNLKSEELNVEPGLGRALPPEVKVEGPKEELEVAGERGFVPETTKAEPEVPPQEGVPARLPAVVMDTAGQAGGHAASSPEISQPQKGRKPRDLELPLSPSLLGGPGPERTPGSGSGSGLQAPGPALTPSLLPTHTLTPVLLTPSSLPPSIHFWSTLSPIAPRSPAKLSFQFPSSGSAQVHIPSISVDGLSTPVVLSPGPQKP
In short, it runs like this: as §1

For test [3], the target named is T3, GABPA (Homo sapiens, UniProt Q06546 1-454).
T3 sequence: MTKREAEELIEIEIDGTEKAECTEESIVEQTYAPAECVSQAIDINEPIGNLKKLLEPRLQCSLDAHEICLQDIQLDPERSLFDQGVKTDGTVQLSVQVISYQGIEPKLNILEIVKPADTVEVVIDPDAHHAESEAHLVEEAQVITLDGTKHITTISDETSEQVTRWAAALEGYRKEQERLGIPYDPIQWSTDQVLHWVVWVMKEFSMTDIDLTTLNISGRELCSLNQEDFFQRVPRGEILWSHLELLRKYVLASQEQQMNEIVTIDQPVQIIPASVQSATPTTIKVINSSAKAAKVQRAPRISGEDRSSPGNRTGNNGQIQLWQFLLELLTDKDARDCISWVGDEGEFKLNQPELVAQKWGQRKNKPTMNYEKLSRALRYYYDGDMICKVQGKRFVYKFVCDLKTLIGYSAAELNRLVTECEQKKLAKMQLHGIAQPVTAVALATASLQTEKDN
Put shortly:
as §1

Test [4] concerns the target T4, ERG (Homo sapiens, UniProt P11308 1-479).
T4 sequence: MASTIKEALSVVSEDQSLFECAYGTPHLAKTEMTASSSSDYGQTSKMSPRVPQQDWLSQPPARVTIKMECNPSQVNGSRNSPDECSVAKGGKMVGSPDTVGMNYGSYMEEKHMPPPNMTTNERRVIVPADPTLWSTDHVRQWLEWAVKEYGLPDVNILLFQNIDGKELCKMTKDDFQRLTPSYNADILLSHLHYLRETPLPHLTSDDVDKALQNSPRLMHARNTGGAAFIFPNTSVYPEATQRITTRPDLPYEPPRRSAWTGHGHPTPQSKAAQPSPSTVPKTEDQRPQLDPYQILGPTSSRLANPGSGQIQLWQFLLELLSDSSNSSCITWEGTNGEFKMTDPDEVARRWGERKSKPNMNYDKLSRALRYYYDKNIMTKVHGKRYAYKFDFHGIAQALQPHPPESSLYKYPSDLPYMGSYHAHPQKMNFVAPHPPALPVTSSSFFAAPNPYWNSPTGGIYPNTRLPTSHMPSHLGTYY
Put shortly: as §1

Test [5] addresses ELF1 (Homo sapiens, UniProt P32519 1-619). Put shortly: as §1
For test [6], the target named is T5, EHF (Homo sapiens, UniProt Q9NZC4 1-300).
T5 sequence: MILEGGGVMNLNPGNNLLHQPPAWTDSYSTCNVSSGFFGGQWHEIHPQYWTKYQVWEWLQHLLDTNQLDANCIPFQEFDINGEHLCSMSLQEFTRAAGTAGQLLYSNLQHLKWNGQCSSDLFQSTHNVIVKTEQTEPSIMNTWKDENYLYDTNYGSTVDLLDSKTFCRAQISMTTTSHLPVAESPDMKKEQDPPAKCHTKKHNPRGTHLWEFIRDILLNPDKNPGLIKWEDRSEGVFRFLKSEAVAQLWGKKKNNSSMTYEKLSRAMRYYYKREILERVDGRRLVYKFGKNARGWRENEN
Put shortly: as §1

Test [7] deals with SPI1 (Homo sapiens, UniProt P17947 1-270). Put shortly: as §1
Test [8] deals with SPIB (Homo sapiens, UniProt Q01892 1-262). In short, it runs like this:
as §1

The target of test [9] is T6, ELK3 (Homo sapiens, UniProt P41970 1-407).
T6 sequence: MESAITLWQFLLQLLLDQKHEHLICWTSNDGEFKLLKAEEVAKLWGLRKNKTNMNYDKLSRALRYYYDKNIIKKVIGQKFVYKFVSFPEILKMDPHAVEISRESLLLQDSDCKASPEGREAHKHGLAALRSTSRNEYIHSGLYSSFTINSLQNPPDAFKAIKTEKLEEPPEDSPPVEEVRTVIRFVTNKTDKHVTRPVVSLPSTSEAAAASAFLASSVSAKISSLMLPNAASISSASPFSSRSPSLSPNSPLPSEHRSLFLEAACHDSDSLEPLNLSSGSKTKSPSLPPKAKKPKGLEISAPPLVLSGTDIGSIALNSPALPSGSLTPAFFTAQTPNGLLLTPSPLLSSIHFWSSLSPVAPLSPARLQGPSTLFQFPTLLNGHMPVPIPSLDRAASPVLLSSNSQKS
In short, it runs like this:
as §1

For test [10], the target named is T7, FEV (Homo sapiens, UniProt Q99581 1-238).
T7 sequence: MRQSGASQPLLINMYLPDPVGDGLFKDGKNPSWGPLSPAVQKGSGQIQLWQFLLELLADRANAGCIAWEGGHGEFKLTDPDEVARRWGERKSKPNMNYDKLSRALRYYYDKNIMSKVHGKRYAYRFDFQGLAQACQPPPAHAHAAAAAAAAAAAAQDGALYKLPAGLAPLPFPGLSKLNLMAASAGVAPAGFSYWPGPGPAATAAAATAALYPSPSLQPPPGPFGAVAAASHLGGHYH
Put shortly:
as §1

The target of test [11] is ETV5 (Homo sapiens, UniProt P41161 1-510). Put shortly:
as §1

Test [12] deals with T8, SPIC (Homo sapiens, UniProt Q8N5J4 1-248).
T8 sequence: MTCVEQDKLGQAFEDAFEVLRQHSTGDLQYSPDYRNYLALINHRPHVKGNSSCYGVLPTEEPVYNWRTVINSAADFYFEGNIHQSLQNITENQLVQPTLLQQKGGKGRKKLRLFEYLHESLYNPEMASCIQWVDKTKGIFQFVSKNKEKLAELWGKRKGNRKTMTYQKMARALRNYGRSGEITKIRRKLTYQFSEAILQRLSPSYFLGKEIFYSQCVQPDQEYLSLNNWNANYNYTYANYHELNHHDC
In short, it runs like this: as §1

For test [13], the target named is ELF4 (Homo sapiens, UniProt Q99607 1-663). In short, it runs like this: as §1
In test [14] the target is T9, ELK4 (Homo sapiens, UniProt P28324-2 1-405).
T9 sequence: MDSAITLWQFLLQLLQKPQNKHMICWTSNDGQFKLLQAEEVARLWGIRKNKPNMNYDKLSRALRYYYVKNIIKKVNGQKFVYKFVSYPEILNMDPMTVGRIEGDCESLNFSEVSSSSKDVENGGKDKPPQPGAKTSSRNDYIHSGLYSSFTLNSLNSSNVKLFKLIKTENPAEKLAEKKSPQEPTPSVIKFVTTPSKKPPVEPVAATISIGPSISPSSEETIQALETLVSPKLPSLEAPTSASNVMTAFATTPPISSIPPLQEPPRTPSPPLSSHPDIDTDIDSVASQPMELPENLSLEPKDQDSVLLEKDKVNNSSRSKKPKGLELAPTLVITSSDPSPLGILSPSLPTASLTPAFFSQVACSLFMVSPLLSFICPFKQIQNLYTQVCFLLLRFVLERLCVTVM
Put shortly:
as §1

Test [15] concerns the target T10, ETV2 (Homo sapiens, UniProt O00321 1-342).
T10 sequence: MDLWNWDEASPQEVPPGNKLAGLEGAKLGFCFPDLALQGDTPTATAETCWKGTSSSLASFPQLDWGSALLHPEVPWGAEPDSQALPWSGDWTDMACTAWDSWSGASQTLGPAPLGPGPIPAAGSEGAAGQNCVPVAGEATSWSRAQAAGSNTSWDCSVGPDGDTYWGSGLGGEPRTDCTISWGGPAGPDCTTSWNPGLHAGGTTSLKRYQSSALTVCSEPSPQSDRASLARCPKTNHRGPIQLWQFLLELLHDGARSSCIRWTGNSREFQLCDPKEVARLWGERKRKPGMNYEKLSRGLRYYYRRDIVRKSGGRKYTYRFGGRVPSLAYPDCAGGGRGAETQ
In short, it runs like this:
as §1

The target of test [16] is T11, ELF3 (Homo sapiens, UniProt P78545 1-371).
T11 sequence: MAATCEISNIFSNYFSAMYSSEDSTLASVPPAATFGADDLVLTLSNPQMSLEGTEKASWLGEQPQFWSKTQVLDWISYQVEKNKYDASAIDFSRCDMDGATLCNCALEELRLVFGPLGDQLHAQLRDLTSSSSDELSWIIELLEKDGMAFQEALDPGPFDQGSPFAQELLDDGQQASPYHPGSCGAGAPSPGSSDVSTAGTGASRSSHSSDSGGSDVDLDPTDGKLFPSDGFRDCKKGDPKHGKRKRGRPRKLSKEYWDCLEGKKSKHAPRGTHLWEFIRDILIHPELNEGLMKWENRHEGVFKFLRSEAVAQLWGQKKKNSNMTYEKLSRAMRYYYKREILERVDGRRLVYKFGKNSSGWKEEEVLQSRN
In short, it runs like this:
as §1

The target in test [17] is ETV1 (Homo sapiens, UniProt P50549 1-477). In short, it runs like this: as §1
Chain of ETV1 (P50549 whole entry): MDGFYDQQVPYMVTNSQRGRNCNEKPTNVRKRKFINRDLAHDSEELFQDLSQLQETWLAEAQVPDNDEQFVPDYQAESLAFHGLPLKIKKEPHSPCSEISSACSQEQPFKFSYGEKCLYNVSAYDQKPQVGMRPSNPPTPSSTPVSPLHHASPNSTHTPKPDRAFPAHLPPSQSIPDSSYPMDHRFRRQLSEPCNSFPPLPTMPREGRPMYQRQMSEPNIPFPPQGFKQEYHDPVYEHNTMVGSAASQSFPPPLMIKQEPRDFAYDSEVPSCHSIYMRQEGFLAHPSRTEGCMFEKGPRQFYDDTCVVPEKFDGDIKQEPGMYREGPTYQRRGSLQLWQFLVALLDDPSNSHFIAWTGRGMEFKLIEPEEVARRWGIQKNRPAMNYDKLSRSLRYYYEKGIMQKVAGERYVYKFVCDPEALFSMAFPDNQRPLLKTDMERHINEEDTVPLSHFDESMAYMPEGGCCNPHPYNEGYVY

Chain of ELF4 (Q99607 whole entry): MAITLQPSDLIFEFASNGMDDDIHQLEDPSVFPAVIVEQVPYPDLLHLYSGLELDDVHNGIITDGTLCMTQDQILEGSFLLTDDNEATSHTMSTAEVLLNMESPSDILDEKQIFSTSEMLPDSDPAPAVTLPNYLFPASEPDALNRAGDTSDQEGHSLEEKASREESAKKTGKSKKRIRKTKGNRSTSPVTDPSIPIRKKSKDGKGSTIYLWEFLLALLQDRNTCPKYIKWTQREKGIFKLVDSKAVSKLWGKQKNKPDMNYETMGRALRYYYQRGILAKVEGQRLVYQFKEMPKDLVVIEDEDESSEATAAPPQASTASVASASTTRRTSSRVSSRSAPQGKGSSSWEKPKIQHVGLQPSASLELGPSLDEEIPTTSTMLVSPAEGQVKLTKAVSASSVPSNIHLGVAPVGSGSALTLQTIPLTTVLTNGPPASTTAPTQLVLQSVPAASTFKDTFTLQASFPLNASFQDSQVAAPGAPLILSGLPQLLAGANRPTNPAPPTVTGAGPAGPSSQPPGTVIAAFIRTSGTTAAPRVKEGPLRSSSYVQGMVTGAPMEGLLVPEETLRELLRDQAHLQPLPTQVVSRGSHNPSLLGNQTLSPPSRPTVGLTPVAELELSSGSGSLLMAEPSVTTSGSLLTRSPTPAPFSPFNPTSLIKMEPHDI
Chain of ELF1 (P32519 whole entry): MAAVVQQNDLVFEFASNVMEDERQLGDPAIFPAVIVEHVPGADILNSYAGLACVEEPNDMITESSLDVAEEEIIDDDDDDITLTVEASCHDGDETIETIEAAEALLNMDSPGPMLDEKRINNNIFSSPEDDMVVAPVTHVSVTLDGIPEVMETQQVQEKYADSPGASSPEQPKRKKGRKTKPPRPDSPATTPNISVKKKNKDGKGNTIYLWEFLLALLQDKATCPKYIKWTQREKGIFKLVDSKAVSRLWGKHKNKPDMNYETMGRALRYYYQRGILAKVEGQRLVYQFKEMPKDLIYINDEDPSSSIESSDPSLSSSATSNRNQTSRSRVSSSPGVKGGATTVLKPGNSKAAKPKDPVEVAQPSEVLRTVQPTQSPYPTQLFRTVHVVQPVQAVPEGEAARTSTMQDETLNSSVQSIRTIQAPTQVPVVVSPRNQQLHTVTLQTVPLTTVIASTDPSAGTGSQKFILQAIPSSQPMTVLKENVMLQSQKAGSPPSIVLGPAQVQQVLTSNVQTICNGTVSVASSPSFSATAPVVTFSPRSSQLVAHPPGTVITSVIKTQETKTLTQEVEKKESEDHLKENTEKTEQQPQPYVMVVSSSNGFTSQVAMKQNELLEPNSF
Chain of ETV5 (P41161 whole entry): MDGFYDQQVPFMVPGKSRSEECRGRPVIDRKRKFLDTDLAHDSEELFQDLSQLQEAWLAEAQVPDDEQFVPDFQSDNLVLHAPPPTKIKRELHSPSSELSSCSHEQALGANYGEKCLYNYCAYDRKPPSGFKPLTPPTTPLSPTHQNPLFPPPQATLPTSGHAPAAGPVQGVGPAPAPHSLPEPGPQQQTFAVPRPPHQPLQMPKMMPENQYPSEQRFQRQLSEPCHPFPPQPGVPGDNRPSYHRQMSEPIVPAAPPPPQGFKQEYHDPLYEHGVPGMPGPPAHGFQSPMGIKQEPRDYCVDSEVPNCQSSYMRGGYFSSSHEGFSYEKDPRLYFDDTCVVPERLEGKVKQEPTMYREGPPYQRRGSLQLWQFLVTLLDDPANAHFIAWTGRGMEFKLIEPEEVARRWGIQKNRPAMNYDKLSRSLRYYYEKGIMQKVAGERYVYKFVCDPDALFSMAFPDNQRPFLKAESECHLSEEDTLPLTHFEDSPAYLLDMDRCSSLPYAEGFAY
Chain of SPIB (Q01892 whole entry): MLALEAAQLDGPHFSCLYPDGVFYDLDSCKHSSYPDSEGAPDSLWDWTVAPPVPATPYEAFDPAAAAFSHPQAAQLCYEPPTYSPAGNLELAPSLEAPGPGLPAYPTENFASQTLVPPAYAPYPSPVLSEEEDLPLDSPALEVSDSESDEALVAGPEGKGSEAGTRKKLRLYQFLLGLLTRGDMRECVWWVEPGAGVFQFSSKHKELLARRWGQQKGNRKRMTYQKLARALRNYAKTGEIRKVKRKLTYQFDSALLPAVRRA

For the sequence ACACAT, the binding signal in test [1] was 1.34 fold enrichment (6-mer frequency, TF over GST control); in test [2] it was 1.25 fold enrichment (6-mer frequency, TF over GST control); in [3] it was 1.17 fold enrichment (6-mer frequency, TF over GST control); in test [4], 1.31 fold enrichment (6-mer frequency, TF over GST control); in test [5] it was 1.25 fold enrichment (6-mer frequency, TF over GST control); in test [6] it was 1.35 fold enrichment (6-mer frequency, TF over GST control). Also, the binding signal in test [7] was 1.21 fold enrichment (6-mer frequency, TF over GST control); in [8], 1.21 fold enrichment (6-mer frequency, TF over GST control); in [9], 1.32 fold enrichment (6-mer frequency, TF over GST control); in test [10] it was 1.29 fold enrichment (6-mer frequency, TF over GST control); in test [11], 1.19 fold enrichment (6-mer frequency, TF over GST control); in [12], 1.17 fold enrichment (6-mer frequency, TF over GST control). Moreover, the binding signal in [13] is 1.23 fold enrichment (6-mer frequency, TF over GST control); in [14] it was 1.33 fold enrichment (6-mer frequency, TF over GST control); in [15], 1.35 fold enrichment (6-mer frequency, TF over GST control); in [16], 1.28 fold enrichment (6-mer frequency, TF over GST control); in test [17], 1.23 fold enrichment (6-mer frequency, TF over GST control).

Turning to TGTGCC, the binding signal in [1] is 1.17 fold enrichment (6-mer frequency, TF over GST control); in test [2] it was 1.2 fold enrichment (6-mer frequency, TF over GST control); in test [3], 1.07 fold enrichment (6-mer frequency, TF over GST control); in test [4], 1.17 fold enrichment (6-mer frequency, TF over GST control); in test [5] it was 1.21 fold enrichment (6-mer frequency, TF over GST control); in test [6] it was 1.02 fold enrichment (6-mer frequency, TF over GST control). Further, the binding signal is 1.06 fold enrichment (6-mer frequency, TF over GST control) in test [7]; 1.04 fold enrichment (6-mer frequency, TF over GST control) in [8]; 1.3 fold enrichment (6-mer frequency, TF over GST control) in test [9]; 1.2 fold enrichment (6-mer frequency, TF over GST control) in test [10]; 1.21 fold enrichment (6-mer frequency, TF over GST control) in test [11]; 1.12 fold enrichment (6-mer frequency, TF over GST control) in test [12]. The binding signal was 1.17 fold enrichment (6-mer frequency, TF over GST control) in test [13]; 1.32 fold enrichment (6-mer frequency, TF over GST control) in test [14]; 1.23 fold enrichment (6-mer frequency, TF over GST control) in test [15]; 1.03 fold enrichment (6-mer frequency, TF over GST control) in test [16]; 1.05 fold enrichment (6-mer frequency, TF over GST control) in test [17].
